From PubChem BioAssay (NCATS) come the findings set out here.

SMILES strings stand for the structures. Results filed as inconclusive are left out. A call without a number means that no potency is given here. Activity calls are given as the source filed them. The call rests on the fitted dose curve; in most records, active means well fitted curve in the direction sought with a large enough effect; inconclusive means small, poorly fitted or top-dose-only effect, or another doubt; inactive means no such curve, though single readings can be large; an effect the other way counts as inactive or inconclusive.

A short description of test [1]: qHTS assay for cell viability of the p53RE-bla HCT-116 cell line (AID 743292). Further: nearly all actives have a fitted effect of over 55% in size. In a few lines: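 Viability of compound-treated p53RE-bla HCT-116 cells is taken from ATP-dependent luciferase luminescence. Treatment lasts 16 h at 37 C after a 5 h settling period; detection follows 30 min at room temperature.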
(In general: qHTS replaces the single test concentration by a dilution series.)

Test [2] can be described thus: qHTS assay for measurement of the activity of small molecule inhibitors on Zika virus induced Caspase-3 activity in human iPSC derived neural progenitor cells (hNPCs) (AID 1224857). Further: nearly all actives have a fitted effect of over 65% in size. Further: potency means the concentration at half of the fitted maximal effect. The method in brief:
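Values are percent inhibition of virus-induced caspase-3/7 signal, scaled between uninfected cells and ZIKV-infected cells. Infection used 2 FFU/cell for 6 h after 1 h compound exposure.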

A short description of test [3]: qHTS assay for measurement of the activity of small molecule inhibitors on Zika virus induced Caspase-3 activity in human astrocytoma cells (AID 1224859). In a few lines:
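Compound added 1 h pre-infection; ZIKV 2 FFU/cell on SNB-19 cells, 6 h, 37 C/5% CO2. Caspase-Glo 3/7 luminescence; values as % inhibition of ZIKV-induced caspase activity.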

The nature of test [4]: P-glycoprotein substrates identified in KB-3-1 adenocarcinoma cell line, qHTS therapeutic library screen (AID 1346986). Further: nearly all actives have a fitted effect of over 60% in size. In a few lines: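 KB-3-1 parental and colchicine-selected P-gp-overexpressing KB-8-5-11 cells (colchicine omitted during assay), 500 cells/well, dosed in dose-response for 72 h at 37 °C; CellTiter-Glo luminescence. Cytotoxic: curve class -1.1 to -2.4, max response >50%, AC50 < 10 uM.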

As for `Oc1ccccc1`, the Potency entry in test [1] and in test [2] was “inactive” in each case. Moreover, the result in test [3] was inactive.
In the case of `CC(C)(C)c1ccc(O)c(O)c1`, the Potency result in test [1] was “inactive”. Further, the Potency in test [2] is 35.5 µM (active). Also, the compound was called inactive in test [3].
On to `Brc1ccccc1-c1ccccc1`, for which the Potency result in test [1] and in test [2] was “inactive” in each case. For the same compound, the compound was called inactive in test [3].
For the compound `O=C(c1ccccc1)c1ccccc1`, the Potency entry in test [1] and in test [2] was “inactive” throughout. Besides, the compound was called inactive in test [3].
For `CC(=O)OC/C=C(C)/C=C/C=C(C)/C=C/C1=C(C)CCCC1(C)C`, the Potency entry in test [1] and in test [2] was “inactive” in each case. In test [3], the compound was called inactive.
`CC(=O)Nc1ccn(C2COC(COC(=O)c3ccccc3)O2)c(=O)n1` (stereo not drawn): the Potency entry in test [2] and in test [4] was “inactive” each time. In addition, the result in test [3] was inactive.
